# E coli growth-1 – E. coli growth inhibition, primary screen, OD600. Escherichia coli growth, 23 h; stronger effect = lower value. 330,000 compounds, 0.21% hits. OD600 absorbance (no concentration beside the values);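 active = OD600 absorbance below the run mean of sample wells minus 3.6 SD, in any replicate, cut at about 0.56 in these data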
# E coli growth-2 – E. coli V3065 growth inhibition, primary screen, counter-screen for AddAB inhibitor project, absorbance, OD600; inhibition, % at 11.9 µM; 18 h; 330,000 compounds, 0.27% hits; AID 449728, 2010;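 active = inhibition above the campaign's mean inhibition across all tested compounds plus 3 SD, cut at about 9.9% in these data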;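 also: uninfected addAB+ strain grown without phage in ampicillin broth; 0% = DMSO wells and 100% = ciprofloxacin 0.95 µg/ml wells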
# AddAB inh – growth inhibition of E. coli expressing H. pylori AddAB, primary screen, AddAB inhibitor project, absorbance; inhibition, % at 11.9 µM; 330,000 compounds, 0.29% hits; in the data active = inhibition above about 12%;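 also: 0% = vehicle wells of infected cells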
# Tat export inh – E. coli Tat export inhibitors, primary screen, MC4100, TorA-mCherry reporter, fluorescence, single point | inhibition, % at 10 µM | 340,000 compounds, 0.036% hits;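 active = mean replicate inhibition at least 50% and at least half of replicates individually reaching 50%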;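 also: exported cargo escapes ClpAP degradation while cytoplasmic cargo is degraded and loses fluorescence; 0% = median of neutral control wells and 100% = median of NaSCN control wells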
# phage Ecoli inh – growth loss of phage-infected E. coli, primary screen, RecBCD inhibitor project, absorbance, with phage, HTS | inhibition, % at 11.9 µM | 360,000 compounds, 0.26% hits; in the data active = inhibition above about 11%
# AddAB confirm – growth loss of phage-infected E. coli expressing H. pylori AddAB, confirmation, AddAB inhibitor project, absorbance, E. coli V3065, T4 phage, triplicate | inhibition, % at 11.9 µM | 880 compounds, 64% hits | AID 488942, 2010 | shares compounds with AddAB inh | OD; T4 phage with gene 2 nonsense mutations;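 active = mean inhibition above a set limit taken from the earlier primary screen, cut at about 13% in these data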;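 also: higher means less bacterial growth since AddAB block lets phage replicate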
# RecBCD counter – growth loss of RecBCD+ E. coli with mutant T4 phage, counter-screen for AddAB inhibitor project, absorbance, V66 E. coli. inhibition, % at 11.9 µM. shares compounds with AddAB inh. AID 488955, 2010. 880 compounds, 73% hits. OD growth;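 active = mean inhibition above the mean of solvent-only control wells plus 3 SD, cut at about 4% in these data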;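 also: optical density read after an 18 h incubation at 37 °C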
# bact viab count – bacterial viability inhibition counter-screen, confirmation, counter-screen for AddAB inhibitor project, absorbance. 880 compounds, 35% hits. shares compounds with AddAB inh. inhibition, % at 11.9 µM. absorbance (AddAB counterscreen); in the data active = inhibition above about 25%
# RecBCD conf – growth loss of phage-infected RecBCD+ E. coli, confirmation, RecBCD inhibitor project, absorbance, E. coli V66, T4 gene 2 phage; shares compounds with phage Ecoli inh; E. coli V66 + T4 2- phage, growth OD; inhibition, % at 11.9 µM; 890 compounds, 45% hits; AID 651982, 2013;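 active = mean inhibition over triplicates exceeding the hit threshold derived in the original primary screen, cut at about 11% in these data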
# Ecoli viability – E. coli viability inhibition, counter-screen for RecBCD inhibitor project, absorbance, high throughput; shares compounds with phage Ecoli inh; absorbance (OD) growth; 890 compounds, 29% hits; inhibition, % at 11.9 µM; in the data active = inhibition above about 20%;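 also: E. coli strain V66 grown with compound alone and no phage infection; 0% = bacteria with DMSO vehicle only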
# AddAB counter – growth loss of phage-infected AddAB-carrying E. coli, confirmation, counter-screen for RecBCD inhibitor project, absorbance, E. coli V3065, T4 phage | shares compounds with phage Ecoli inh | E. coli expressing H. pylori AddAB + T4 phage, OD growth; gene 2 mutant T4, recBCD-deleted host | inhibition, % at 11.9 µM | 890 compounds, 45% hits | AID 651984, 2013;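 active = mean inhibition above the solvent-only control wells' mean plus 3 SD, cut at about 22% in these data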;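 also: higher means less bacterial growth from phage killing when AddAB is blocked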
# * marks the source's active call; other numbers are inactive results; . = not tested or not shown. Rows were chosen to be rich in hits. Some 0.5% of all compounds tested hit in one or more screens of this group.
SMILES,E coli growth-1,E coli growth-2,AddAB inh,Tat export inh,phage Ecoli inh,AddAB confirm,RecBCD counter,bact viab count,RecBCD conf,Ecoli viability,AddAB counter
O=C(NCc1ccccc1)C(c1ccccc1)N(C(=O)c1csnn1)C1CC1 (stereo not drawn),0.711,0.7,3.1,-2.4,2.7,.,.,.,.,.,.
O=[N+]([O-])c1ccc(-c2cnc(NO)nc2)cc1,0.591,30.8*,32.9*,-3.2,30.7*,42.4*,30.2*,39.8*,30.8*,35.9*,44.9*
O=C(Nc1ccc(Cl)cc1)Nc1cc([N+](=O)[O-])ccc1F,0.601,1.3,3.0,-10.9,3.5,.,.,.,.,.,.
CCn1cc(C(=O)O)c(=O)c2cc(F)c(N3CCN(C(=S)NC(=O)c4ccc(OC)cc4)CC3)cc21,0.076*,99.2*,98.9*,81.4*,101.0*,100.1*,100.2*,101.7*,104.5*,105.5*,104.7*
CCn1cc(C(=O)NCCCO)c(=O)c2cc(F)c(N3CCN(C)CC3)cc21,0.071*,99.1*,99.3*,93.7*,100.2*,100.0*,99.3*,100.3*,98.9*,100.1*,98.4*
CC(CCC(=O)O)C1CCC2C3C(O)CC4CC(O)CC[C@]4(C)C3CC(O)[C@]12C (stereo partly drawn),0.68,.,.,.,.,.,.,.,.,.,.
Cc1ccnc(NC(=O)c2ccc([N+](=O)[O-])o2)c1,0.559,33.2*,27.1*,-10.1,13.0*,99.2*,9.8*,30.4*,7.9,9.7,74.8*
NC(=O)c1oc2ccccc2c1NC(=O)c1ccc([N+](=O)[O-])o1,0.488*,98.5*,99.2*,-3.3,23.0*,100.8*,26.1*,101.3*,17.7*,22.3*,100.0*
S=c1nc[nH]c2nc[nH]c12,0.674,24.3*,79.7*,0.7,25.1*,63.4*,23.8*,49.7*,36.9*,39.6*,70.8*
C#CCOCCOCCOCCNc1nc(N2CCN(C(=O)C(CCCCN)n3cc(C(N)C(C)CC)nn3)CC2)nc(N2CCN(C(=O)C(Cc3cc4ccccc4[nH]3)n3cc(C(N)C(C)CC)nn3)CC2)n1 (stereo not drawn),0.601,.,.,.,.,.,.,.,.,.,.
CNS(=O)(=O)c1cccc(C(=O)OCC(=O)Nc2ccc(Cl)cc2F)c1,0.69,0.8,1.4,3.3,1.8,.,.,.,.,.,.
O=c1c(O)c(-c2cccs2)oc2ccccc12,0.676,24.8*,22.7*,2.7,12.5*,9.4,10.8*,3.6,4.8,8.2,11.9
O=C(NCC1CC1)C1CC1C(NP(=O)(c1ccccc1)c1ccccc1)c1ccccc1 (stereo not drawn),0.68,.,.,.,.,.,.,.,.,.,.
CN1CCc2c(sc(NC(=O)c3ccc([N+](=O)[O-])o3)c2C(N)=O)C1,.,98.6*,98.5*,56.4*,79.7*,102.0*,82.2*,102.2*,69.4*,89.0*,102.8*
CCn1cc(C(=O)O)c(=O)c2cc(F)c(N3CCN(C(=O)Nc4ccccc4)CC3)cc21,0.051*,100.7*,101.4*,24.3,96.8*,102.9*,101.5*,102.4*,99.7*,101.8*,99.0*
CCn1cc(C(=O)O)c(=O)c2cc(F)c(N3CCN(C(=S)NC(=O)c4ccc(Br)cc4)CC3)cc21,.,97.9*,99.0*,43.6,98.9*,98.8*,99.3*,100.2*,101.9*,102.2*,103.2*
CCN(CC)C(=O)c1[nH]cnc1C(=O)NC(C)c1ccccc1 (stereo not drawn),0.715,.,.,.,.,.,.,.,.,.,.
CCOC(=O)c1cn(-c2ccc([N+](=O)[O-])cc2)c2cc(Cl)c([N+](=O)[O-])cc2c1=O,0.642,3.1,1.9,-3.2,3.6,.,.,.,.,.,.
CC12CCC(C(=O)N(CSC(=S)NN=Cc3ccccc3O)C1=O)C2(C)C (stereo not drawn),0.705,.,.,.,.,.,.,.,.,.,.
Cc1ccc(C)n1-c1ccc(C(=O)NN=Cc2ccncc2)cc1,0.71,.,.,.,.,.,.,.,.,.,.
c1ccc(N2CCN(Cc3ccnc4ccccc34)CC2)cc1,0.642,-0.1,-0.9,8.1,1.1,.,.,.,.,.,.
O=C1NCCOc2ccccc21,.,.,.,.,4.3,.,.,.,.,.,.
Cc1ccc(/C=N\NC(=O)c2ccc(Cn3cc(Br)c([N+](=O)[O-])n3)o2)o1,.,27.1*,36.2*,4.9,12.5*,72.8*,9.4*,51.3*,5.6,8.9,44.0*
O=[N+]([O-])c1ccc(/C=N/N=C/c2ccc([N+](=O)[O-])o2)o1,.,.,.,-1.7,7.9,.,.,.,.,.,.
Cc1ccc(C(=O)NS(=O)(=O)c2ccc(N=NN(C)C)cc2)cc1,0.648,70.2*,100.5*,-8.6,12.8*,0.0,-0.9,-0.8,-0.2,1.2,-0.6
NC(=NOS(=O)(=O)c1ccccc1)c1ccncc1,0.703,.,.,.,.,.,.,.,.,.,.
CCn1cc(C(=O)O)c(=O)c2cc(F)c(N3CCN(S(=O)(=O)c4ccc(NC(C)=O)cc4)CC3)cc21,0.06*,100.1*,98.9*,8.3,96.5*,100.9*,97.4*,100.9*,72.1*,100.9*,104.3*
Cc1cc2ncn(/N=C/c3ccc([N+](=O)[O-])o3)c2cc1C,.,31.5*,85.8*,3.2,13.6*,99.3*,11.6*,46.4*,5.3,7.5,57.4*
O=C(CCC1CCCC1)NNC(=O)c1cc2ccccc2cc1O,0.674,9.3,18.2*,-10.9,15.9*,13.6*,13.7*,12.6,8.2,8.5,14.0

# Screens deposited in PubChem by several laboratories.
